The target in test [1] is Glutathione peroxidase 1 (Homo sapiens) (UniProt P07203). Briefly: Primary qHTS Assay for Inhibitors of Recombinant Selenoprotein Glutathione Peroxidase 1 (GPX1) (AID 1845191). Further: nearly all actives have a fitted effect of over 65% in size. On activity, negative = inhibition: on the % scale 0 is the no-effect control and ±100 the full control effect. The essentials: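 GR-coupled readout: NADPH consumption tracked by fluorescence, ex 340/em 450 nm, at t=0 and after 15 min at RT. Final mix 10 nM GPX1, 1 mM GSH, 0.5 mM CHP, 0.5 mM NADPH, 100 nM GR, 0.01% BSA, following 30 min enzyme–compound preincubation.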
Sequence of Glutathione peroxidase 1 (Homo sapiens) (P07203 whole entry, looked up): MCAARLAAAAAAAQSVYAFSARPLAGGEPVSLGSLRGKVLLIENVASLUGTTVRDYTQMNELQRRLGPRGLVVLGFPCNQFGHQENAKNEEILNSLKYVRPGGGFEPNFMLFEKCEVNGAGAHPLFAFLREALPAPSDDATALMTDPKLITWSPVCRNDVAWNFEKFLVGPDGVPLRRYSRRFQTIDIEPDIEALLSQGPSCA
For orientation: qHTS replaces the single test concentration by a dilution series.

Test [2] has as its target Phospholipid hydroperoxide glutathione peroxidase GPX4 (Homo sapiens) (UniProt P36969). The test can be described thus: Primary qHTS Assay for Inhibitors of Recombinant Selenoprotein Glutathione Peroxidase 4 (GPX4) (AID 1845192). Further: nearly all actives have a fitted effect of over 65% in size. Further: potency means the concentration at half of the fitted maximal effect. In outline: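 Steps: GPX4 plus compound, 30 min RT; add GR/GSH/NADPH master mix; start with cumene hydroperoxide; read 340/450 nm fluorescence at 0 and 15 min. Finals were 200 nM GPX4, 1 mM GSH, 0.5 mM CHP, 0.5 mM NADPH, 100 nM GR.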

Test [3] can be described thus: qHTS drug screen for cell cycle checkpoint inhibitors in PARPi-resistant BRCA-mutant ovarian cancer cell lines. (AID 1963452; calls by dose curve). The settings on record: PEO1/OlaR viability, CellTiter-Glo luminescence, 96 h, stronger effect = lower value. In outline:
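PEO1, PEO4 and PEO1/OlaR ovarian cancer cells, 600 per well, exposed 96 h at 37C to a dilution series. Viability read by CellTiter-Glo luminescence, normalized to DMSO and empty wells; activity summarized as Z-AUC.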

Test [4] concerns the target Cytochrome P450 3A4 (Homo sapiens) (UniProt P08684). The test can be described thus: qHTS Assay for Inhibitors and Substrates of Cytochrome P450 3A4 (AID 884). Further: on the % scale 0 is the no-effect control and ±100 the full control effect; nearly all actives have a fitted effect of over 50% in size. The essentials: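 Luminescent readout of luciferin produced by CYP3A4 (20 nM) dealkylation of Luciferin-PPXE, 25 uM (its KM). NADPH-driven reaction ran 60 min at RT after 10 min compound preincubation; data scaled to 57 uM ketoconazole as 100% inhibition.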

Test [5] can be described thus: qHTS assay for small molecule antagonists of retinoid X receptor alpha signaling (AID 588546).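 Further: cells stimulated with 9-cis-retinoic acid as agonist; on the % scale 0 is the no-effect control and ±100 the full control effect.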 As to conditions: HEK293T RXRa-UAS-bla, beta-lactamase ratio, antagonist mode; measured here: W530 green channel, cytotoxicity proxy. In outline:
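Beta-lactamase reporter inhibition, read as CCF4 fluorescence ratio (ex 405, em 460/530 nm) after 2 h at RT. HEK293T UAS-bla cells, 2500/well, were stimulated with 9-cis-RA at 500 or 100 nM final alongside test compound for 18 h at 37 C.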

Test [6] is described as follows: qHTS assay for environmental chemicals that activate the Aryl hydrocarbon Receptor (AhR) signaling pathway (AID 651777). Further: % of control where 0% means no effect; nearly all actives have a fitted effect of over 15% in size. As to conditions: 1A2-DRE human hepatoma cells, luciferase, 24 h; activation: stronger effect = higher value. In outline:
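Stable CYP1A2 promoter/DRE-luciferase human hepatoma line treated 24 hr; One-Glo luminescence, 30 min RT.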

Test [7] has as its target Peroxisome proliferator-activated receptor alpha (Homo sapiens) (UniProt Q07869). The test can be described thus: qHTS assay for small molecule agonists of the peroxisome proliferator-activated receptor alpha (PPARalpha) signaling pathway (AID 651778). Further: % of control where 0% means no effect. The settings on record: PathHunter PPARalpha complementation, chemiluminescence, 6 h; max response: stronger effect = higher value. In outline: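 Enzyme-fragment complementation assay in which ligand-bound PPARalpha translocates and forms an active enzyme that generates chemiluminescence. Cells were plated overnight, exposed to compound for 6 hr at 37 C, and then given detection reagent for 60 min at room temperature.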

A short description of test [8]: qHTS assay for small molecule agonists of the antioxidant response element (ARE) signaling pathway measured by Nrf2-dependant transcriptional activity (AID 720636; active means well fitted curve in the direction sought with a large enough effect in the repeat runs; an effect the other way counts as inactive or inconclusive;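 further: HepG2 cells with an ARE-driven luciferase reporter; % of control where 0% means no effect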). In outline: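 Reporter gene assay, HepG2 ARE-luc: 16 hr compound, 37 C, 5% CO2; read-out luciferase luminescence.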
Test [9] is described as follows: qHTS assay for cell viability of HEK293 cells (AID 743288). Further: on the % scale 0 is the no-effect control and ±100 the full control effect; nearly all actives have a fitted effect of over 50% in size. As to conditions: ATP luminescence (CellTiter-Glo), 18 h; max response: stronger effect = lower value. The essentials:
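Readout is luciferase-coupled ATP content (CellTiter-Glo luminescence, 30 min room temperature) as a measure of metabolically competent cells. Parental HEK293 cells were plated 5 h or more before compound addition, then treated 18 h at 37 C.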

The target in test [10] is Luciferin 4-monooxygenase (Photinus pyralis) (UniProt P08659). Briefly: Biochemical firefly luciferase enzyme assay for NPC (AID 624030).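 Further: purified P. pyralis luciferase at 10 nM with luciferin and ATP substrate; 0% = DMSO and -100% = full luciferase inhibition by PTC124 control; nearly all actives have a fitted effect of over 70% in size.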 In outline: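 Purified P. pyralis luciferase at 10 nM in 50 mM Tris Acetate (final), luminescence read within 5 minutes of enzyme addition to compounds. Activity normalised to PTC124 versus DMSO; concentration-response curves classed by r2, magnitude and activity.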
Sequence of Luciferin 4-monooxygenase (Photinus pyralis) (P08659 whole entry, looked up): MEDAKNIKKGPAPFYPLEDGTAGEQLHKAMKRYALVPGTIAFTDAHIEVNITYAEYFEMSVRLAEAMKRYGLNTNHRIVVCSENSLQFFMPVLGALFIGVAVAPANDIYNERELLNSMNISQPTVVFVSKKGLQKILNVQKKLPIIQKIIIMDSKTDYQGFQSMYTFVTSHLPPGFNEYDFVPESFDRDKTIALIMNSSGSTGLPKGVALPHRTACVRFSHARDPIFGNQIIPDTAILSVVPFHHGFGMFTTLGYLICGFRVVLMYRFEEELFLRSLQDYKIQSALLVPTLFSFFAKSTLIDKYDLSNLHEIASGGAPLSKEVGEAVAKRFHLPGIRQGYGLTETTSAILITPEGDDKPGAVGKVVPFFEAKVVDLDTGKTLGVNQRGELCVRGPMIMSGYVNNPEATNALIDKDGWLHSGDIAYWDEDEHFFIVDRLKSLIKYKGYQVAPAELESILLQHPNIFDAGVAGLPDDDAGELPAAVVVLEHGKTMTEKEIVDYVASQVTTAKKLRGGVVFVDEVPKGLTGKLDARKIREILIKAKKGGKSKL

The nature of test [11]: qHTS profiling for inhibitors of Plasmodium falciparum proliferation (AID 504749).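 Further: 0% = DMSO vehicle and full inhibition = artemisinin control; nearly all actives have a fitted effect of over 60% in size.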 The settings on record: P. falciparum in erythrocytes, SYBR Green DNA, 72 h, at 28.7 µM (top of the series). The essentials:
(§1)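 Each compound contacts P. falciparum-infected red blood cells for 72 h at 37 C; lysis buffer (Tris, EDTA, saponin, Triton X, SYBR Green I) is added and fluorescence measured next morning; values normalized to controls.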

For the next test, the system named is AA1029. The description is as above. The settings on record: P. falciparum in erythrocytes, SYBR Green DNA, 72 h; series mostly up to 28.7 µM. In outline:
as §1

A further test concerns ATS189. Described as above. The settings on record: P. falciparum in erythrocytes, SYBR Green DNA, 72 h; series mostly up to 28.7 µM. The essentials: as §1
The test system of the next test is ATS95. Described as above. As to conditions: P. falciparum in erythrocytes, SYBR Green DNA, 72 h; series mostly up to 28.7 µM. The essentials: as §1
The subject of the next test is CP192. Described as above. As to conditions: P. falciparum in erythrocytes, SYBR Green DNA, 72 h; series mostly up to 28.7 µM. The essentials: as §1
Another test concerns CP238. Described as above. The settings on record: P. falciparum in erythrocytes, SYBR Green DNA, 72 h; series mostly up to 28.7 µM. The essentials:
as §1

The test system of the next test is CP286. The description is as above. The settings on record: P. falciparum in erythrocytes, SYBR Green DNA, 72 h; series mostly up to 28.7 µM. The essentials: as §1
In a further test the test system is CP291. The description is as above. As to conditions: P. falciparum in erythrocytes, SYBR Green DNA, 72 h; series mostly up to 28.7 µM. The essentials: as §1
The test system of a further test is DFO2036. The test is described as above. The settings on record: P. falciparum in erythrocytes, SYBR Green DNA, 72 h; series mostly up to 28.7 µM. The essentials: as §1
Another test has as its system GB4. Described as above. The settings on record: P. falciparum in erythrocytes, SYBR Green DNA, 72 h; series mostly up to 28.7 µM. In outline: as §1
[12] abbreviates: measured here: PEO1 parental Z-AUC.

Records with an inconclusive call do not appear. The source made the active and inactive calls. Unless noted, the call rests on the fitted dose curve; in most records, active means well fitted curve in the direction sought with a large enough effect; inconclusive means small, poorly fitted or top-dose-only effect, or another doubt; inactive means no such curve, though single readings can be large; an effect the other way counts as inactive or inconclusive. Bridge positions count the residues as written; N and C are the ends. Square brackets hold non-standard residues; d marks the D form. Peptide text beside a SMILES is read from it. * marks the point of attachment. Octanoyl(6-Me) = CCC(C)CCCCC(=O)*; Dab = NCC[CH](N)C(=O)O

Sequence of Phospholipid hydroperoxide glutathione peroxidase GPX4 (Homo sapiens) (P36969 whole entry, looked up): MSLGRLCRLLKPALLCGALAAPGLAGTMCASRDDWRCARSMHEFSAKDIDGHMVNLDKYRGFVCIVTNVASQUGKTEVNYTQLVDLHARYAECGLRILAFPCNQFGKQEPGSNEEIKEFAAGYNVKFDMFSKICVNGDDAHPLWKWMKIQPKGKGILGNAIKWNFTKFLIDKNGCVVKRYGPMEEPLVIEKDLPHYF
Sequence of Cytochrome P450 3A4 (Homo sapiens) (P08684 whole entry, looked up): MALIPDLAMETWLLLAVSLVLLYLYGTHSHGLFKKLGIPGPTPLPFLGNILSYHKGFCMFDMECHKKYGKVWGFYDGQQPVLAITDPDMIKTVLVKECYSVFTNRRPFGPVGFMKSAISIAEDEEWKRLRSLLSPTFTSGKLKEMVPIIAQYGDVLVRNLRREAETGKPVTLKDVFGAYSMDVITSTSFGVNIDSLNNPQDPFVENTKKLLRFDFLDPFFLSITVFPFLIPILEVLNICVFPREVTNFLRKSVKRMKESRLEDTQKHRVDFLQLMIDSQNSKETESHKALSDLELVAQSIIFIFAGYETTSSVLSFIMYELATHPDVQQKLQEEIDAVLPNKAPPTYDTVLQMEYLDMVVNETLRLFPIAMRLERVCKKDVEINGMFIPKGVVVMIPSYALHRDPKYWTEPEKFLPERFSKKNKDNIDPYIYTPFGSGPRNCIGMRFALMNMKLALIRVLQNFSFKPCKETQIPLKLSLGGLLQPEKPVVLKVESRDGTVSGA
Sequence of Peroxisome proliferator-activated receptor alpha (Homo sapiens) (Q07869 whole entry, looked up, the tested form may be a part): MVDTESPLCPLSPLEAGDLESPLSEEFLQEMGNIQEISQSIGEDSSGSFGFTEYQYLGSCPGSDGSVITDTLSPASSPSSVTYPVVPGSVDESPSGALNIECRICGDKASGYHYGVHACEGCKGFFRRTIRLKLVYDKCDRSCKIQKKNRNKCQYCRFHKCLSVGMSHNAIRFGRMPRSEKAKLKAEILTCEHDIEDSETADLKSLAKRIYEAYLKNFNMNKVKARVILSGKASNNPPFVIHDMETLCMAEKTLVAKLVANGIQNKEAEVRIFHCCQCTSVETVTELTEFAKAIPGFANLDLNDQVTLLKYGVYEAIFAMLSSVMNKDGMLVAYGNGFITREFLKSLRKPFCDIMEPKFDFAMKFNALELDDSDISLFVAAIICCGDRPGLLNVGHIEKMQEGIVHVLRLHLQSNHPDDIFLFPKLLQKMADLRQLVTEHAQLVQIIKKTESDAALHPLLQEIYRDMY

Turning to `O=C1[C@@H]2[C@H]3CC[C@H](C3)[C@@H]2C(=O)N1C[C@@H]1CCCC[C@H]1CN1CCN(c2nsc3ccccc23)CC1`, the Potency result in test [1] and in [2] was “inactive” in each case.

With `OC[C@H]1O[C@H](O)[C@H](O)[C@@H](O)[C@@H]1O`, the Potency entry in test [1] and in [2] was “inactive” in each case.

Take `C/C(O)=C(\C#N)C(=O)Nc1ccc(C(F)(F)F)cc1`: the Potency result in test [1] and in test [2] was “inactive” throughout. Moreover, the Z-AUC in test [3] was -1.06 (inactive); in [3] (setting [12]), 0.703; in test [3] (measured here: PEO4 Z-AUC), -0.074.

For the compound `CNC(=O)c1ccccc1Nc1nc(Nc2ccc3c(c2OC)CCC[C@H](N2CCN(CCO)CC2)C3)ncc1Cl`, the Potency entry in test [1] and in test [2] was “inactive” each time. The Z-AUC in test [3] was -0.709 (inactive); in test [3] (setting [12]), -0.531; in test [3] (measured here: PEO4 Z-AUC) it was -0.58.

On to `CCCCCCCCCC(=O)OCCN1CCN(CCCN2c3ccccc3Sc3ccc(C(F)(F)F)cc32)CC1`, for which the Potency result in test [1] and in test [2] was “inactive” throughout.

Turning to `O=P(O)(O)OC1C(OP(=O)(O)O)C(OP(=O)(O)O)C(OP(=O)(O)O)C(OP(=O)(O)O)C1OP(=O)(O)O` (centres undefined), the Potency entry in test [1] and in test [2] was “inactive” each time.

With `CCCCCCCCCCCCCCCCCCCCCCCCCCCCO`, the values for the outcome in test [1] and in [2] were “inactive [at 0.4 µM]” and “inactive [at 0.409 µM]”, respectively.

As to `O=S(=O)(O)c1ccccc1`, the Potency result in test [4], in test [8], in test [1] and in test [2] was “inactive” throughout. The results for the max response in [5], in test [7] and in test [9] were 5.99%, -0.704% (inactive) and 8.35% (inactive), respectively. Further, the activation in test [6] was -0.565% (inactive).

As to `c1ccc2scnc2c1`, the Potency result in test [4], in test [8], in test [1] and in test [2] was “inactive” throughout. For the same compound, the figures for the max response in [5], in test [7] and in test [9] were -9.8%, -3.74% (inactive) and 11.2% (inactive), respectively. Also, the activation in [6] is -0.642% (inactive).

With `CCc1ccc(N(CC(C)C)S(=O)(=O)c2ccc(OCC3CCOCC3)c(CO)c2)cc1`, the Potency entry in test [1] and in [2] was “inactive” in each case. The Z-AUC is -1.27 (inactive) in test [3], -0.28 in [3] (setting [12]) and -0.861 in test [3] (measured here: PEO4 Z-AUC).

Regarding `CCC(C)CCCCC(=O)NC(CCN)C(=O)NC(C(=O)NC(CCN)C(=O)NC1CCNC(=O)C(C(C)O)NC(=O)C(CCN)NC(=O)C(CCN)NC(=O)C(CC(C)C)NC(=O)C(Cc2ccccc2)NC(=O)C(CCN)NC1=O)C(C)O` (centres undefined) ({Octanoyl(6-Me)}-[Dab]T[Dab][Dab][Dab]FL[Dab][Dab]T; lactam 4-C; configuration not given here), the Potency result (in [4]; in [10]; in [1]; in [2]; in the test with AA1029; with ATS189) was “inactive” each time. The Potency result in the test on ATS95, with CP192, in the test on CP238, in the test with CP286, in the test with CP291 and in the test on DFO2036 was “inactive” throughout. In addition, the Potency result with GB4 is “inactive”. Also, the activity, negative = inhibition in test [11] (parasite line B) was 12% (inactive).

Regarding `Cc1ccc(S(=O)(=O)O)cc1`, the Potency result in [1] and in test [2] was “inactive” throughout.

As for `CC[C@H]1[C@@H](O)[C@@H]2[C@H](CC[C@]3(C)[C@@H]([C@H](C)CCC(=O)O)CC[C@@H]23)[C@@]2(C)CC[C@@H](O)C[C@@H]12`, in test [1], the Potency entry was “inactive”. Further, the Potency in test [2] was 11.2 µM (active).

Consider `CC1CCC(C(C)C)C(OC(=O)c2ccccc2O)C1` (centres undefined), for which the Potency entry (in test [10]; in [1]; in test [2]; with AA1029; in the test with ATS189; in the test with ATS95) was “inactive” in each case. Besides, the Potency result with CP192, with CP238, with CP286, in the test with CP291, in the test on DFO2036 and in the test on GB4 was “inactive” throughout. The activity, negative = inhibition in [11] (parasite line A) is -1.98% (inactive); in test [11] (parasite line B), 8.37% (inactive).

Take `O=C(/C=C/c1ccc(Cl)cc1)N1CCC2(CC1)CN(Cc1ccc(Cl)c(Cl)c1)C(=O)O2`: the Potency entry in test [1] and in test [2] was “inactive” in each case. Further, the Z-AUC is 1.05 (inactive) in test [3], -0.18 in [3] (setting [12]) and 0.00813 in test [3] (measured here: PEO4 Z-AUC).

Turning to `C#C[C@]1(O)CC[C@H]2[C@@H]3CCC4=CC(=O)CCC4[C@H]3CC[C@@]21CC` (some centres undefined), the Potency result in test [1] and in test [2] was “inactive” throughout.

Take `CCCN1C[C@@H](NS(=O)(=O)N(CC)CC)C[C@@H]2Cc3c(O)cccc3C[C@H]21`: the Potency entry in test [1] and in test [2] was “inactive” each time.

As to `COC(=S)NCCn1c([N+](=O)[O-])cnc1C`, the Potency entry in [1] and in [2] was “inactive” each time.

On to `CONC(=O)c1ccccc1Nc1cc(Nc2cc(C)nn2C(C)C)ncc1Cl`, for which the Potency entry in [1] and in [2] was “inactive” throughout. The results for the Z-AUC in [3], in test [3] (setting [12]) and in test [3] (measured here: PEO4 Z-AUC) were 0.959 (inactive), 0.188 and 0.196, respectively.

(Values after PubChem BioAssay (NCATS).)
